# According to ChEMBL document CHEMBL3988442, “University of Dundee, Small-Polar-MMV Screening Library” (2021):
# Hit rate of the full screen: of about 38,000 compounds, about 1,200 (3.2%) showed an effect of 50% or more. The median lay at about -58%. Only a selection was taken, and strong results are over-represented in it overall.
# Tested on: Plasmodium falciparum
# Experiment: Calibr Malaria Delayed Death Assay SOP
# Format: functional, organism-based
# Design: scale not given: in the data most compounds retested in dose-response had high values
# Settings: concentration 4.99e-06 (unit not given; other assays of the set use mol/L)
row,SMILES,Percent Effect [%]
1,CC(C)(C)c1cnc(CN2CCC(CO)CC2)o1,-57.31
2,O=C(O)CN1CCC(c2ccccc2)CC1,-86.8
3,NC(CC1CCCC1)c1ccc(Oc2ccccc2)cc1 (stereo not given),80.17
4,CSCC[C@@H](CO)NC(=O)c1sc(-c2ccc(Cl)cc2)nc1C,-102.9
5,CN(C)S(=O)(=O)N1CC[C@]2(O)CCN(Cc3cc(F)cc(F)c3)C[C@@H]2C1,-90.9
6,Cc1ccc(CN2CCC3(CC2)CC3CN(C)Cc2cccnc2)o1.O=C(O)C(F)(F)F.O=C(O)C(F)(F)F.O=C(O)C(F)(F)F (stereo not given),69.86
7,Cc1ccc(C(CNCc2ccncc2)N2CCOCC2)s1 (stereo not given),-46.8
8,CC(C)(C)OC(=O)N1CCCc2ccc(NCc3ccon3)cc21,-36.28
9,Cc1c(Br)cccc1C(=O)NCC1CCNCC1.Cl,-131.1
10,CNS(=O)(=O)c1cccc(C(C)NCc2ccc(F)c(F)c2)c1 (stereo not given),8.659
11,COc1cc(-c2n[nH]c(CCN)n2)cc(OC)c1OC,-46.27
12,CC1CN(CC(=O)NCc2ccc(F)cc2)CCN1c1nccs1 (stereo not given),-59.43
13,O=C1N(Cc2cccc(F)c2F)CCCC1(O)CNCC1CCCCC1 (stereo not given),73.31
14,CCn1cc(CN2CCCC(COc3ccccc3F)C2)cn1 (stereo not given),72.55
15,Cc1cnccc1CN1CC[C@H](Oc2cccc(F)c2)[C@@](C)(O)C1,79.24
16,CCc1cnc(CN(C)C2CCN(CCCNS(C)(=O)=O)C2)o1 (stereo not given),-33.46
17,COc1c(CNC2CCc3cc(Cl)ccc32)c(C)nn1C (stereo not given),17.62
18,CN(C(=O)Nc1cccnc1)C1CCN(c2ccc(Cl)cc2)CC1,4.443
19,CC(C)n1nc(CN2CCCC2)c2c1CN(CC1CC1)CC2.O=C(O)C(F)(F)F.O=C(O)C(F)(F)F,54
20,Cn1cc(NC(=O)CNC(=O)N2CCN(c3ccc(Cl)cc3)CC2)cn1,2.407
21,Cn1ncc(C(=O)O)c1C(=O)Nc1nc2ccccc2s1,-36.51
22,COCCNC(=O)[C@@H]1CN(Cc2sccc2C)C[C@H]2OCC[C@H]21.O=C(O)C(F)(F)F,-28.67
23,OCc1csc(N2CCCC(COc3cccc(F)c3)C2)n1 (stereo not given),81.1
24,O=C(c1cc(C2CC2)[nH]n1)N1CCN(Cc2ccccc2)CC1,-79.8

row,SMILES,Percent Effect [%]
1,Cn1cc(-c2cnc(N3CCOCC3)nc2)cc1C(=O)NCCC#N.O=C(O)C(F)(F)F,-137.7
2,CC(C)(N)C(=O)N1CCCC1c1cncc(Oc2ccccc2)n1 (stereo not given),77.57
3,Cc1cccc(N2Cc3nc(N4CCC(C)CC4)ncc3C2=O)c1,-105.8
4,O=C(c1cn[nH]c1)N1CCC2(CCCN(Cc3ccc(F)c(F)c3)C2)C1 (stereo not given),-30.22
5,O[C@@H]1CN(CC2=Cc3cc(Cl)ccc3OC2)CC[C@H]1N1CCCCCC1,-10.35
6,Cc1cccc(CNC2CC3(CCN(CCO)CC3)c3ccccc32)n1.O=C(O)C(F)(F)F.O=C(O)C(F)(F)F (stereo not given),77.51
7,FC(F)(F)C1CCCn2c(CNCc3ccco3)nnc21 (stereo not given),-67.88
8,Cc1cc(C(=O)N2CCn3cc(CN4CCCCC4)nc3C2)no1,-18.56
9,CCn1nc2c(cc1=O)CN(Cc1nc(CCOC)no1)CC2,-158.3
10,CN(Cc1ccccc1)c1ncccc1CNC(=O)c1ccnn1C,-17.51
11,Cn1cccc1C(=O)N1CCCn2nc(CCC(=O)NC3CC3)cc2C1,-14.31
12,Cc1cc(Cl)ccc1S(=O)(=O)NCC(C)N1CCN(C)CC1 (stereo not given),73.33
13,CCC(C)NC(=O)NCCC(=O)N1CCN(c2ccccn2)CC1 (stereo not given),-19.73
14,CCOC(=O)N1CCC2(CCCN(C3CCOCC3)C2=O)C1 (stereo not given),-44.33
15,Cc1cc(C)n(C2CN(CC(=O)N(C)Cc3ccco3)C2)n1,-70.44
16,COc1ccc(N2CCN(Cc3noc(CC(C)C)n3)C(C)C2=O)cc1 (stereo not given),-89.75
17,CCc1cc(=O)[nH]c(-c2ccc(NC(CO)CC(C)C)nc2)n1 (stereo not given),-171.9
18,Cn1nc(CO)c2c1CCN(c1ncnc3c1CCNC3)C2,-81.19
19,CN(CCO)Cc1cc(Cl)ccc1OCC(O)CN1CCCCCC1 (stereo not given),81.18
20,CCn1ncc2c1C(COC)N(C(=O)c1ccsc1)CC2.O=C(O)C(F)(F)F (stereo not given),-121.1
21,CC(=O)N1CCc2nc(-c3ccccc3)nc(NC(C)C)c2CC1,-31.72
22,CC1c2ncc(COc3cccnc3)n2CCN1C(=O)C1=CCCCC1.O=C(O)C(F)(F)F (stereo not given),-13.51
23,CCn1nc(C)c2nc(C(C)C)nc(N3CCC(O)CC3)c21,-68.6
24,O=C(O)C(F)(F)F.O=C(O)C(F)(F)F.O=C(O)CN1CCC(F)(F)C2(CCN(c3ccccn3)C2)C1 (stereo not given),-82.81

row,SMILES,Percent Effect [%]
1,O=C1CC(N2CCN(c3ccccc3O)CC2)C(=O)N1Cc1cccs1 (stereo not given),-172.2
2,COc1cccc(N2CCC(N3CCOC(C(F)(F)F)C3)CC2)c1 (stereo not given),-105.8
3,Clc1cccc2c3c([nH]c12)CCN(Cc1cc2n(n1)CCNC2)C3,78.46
4,CCn1ccnc1CNCC1CCN(CC(O)c2ccccc2)CC1 (stereo not given),-30.37
5,O=C(NCCC(O)c1ccccc1)c1ccco1 (stereo not given),-97.01
6,FC(F)(F)CCc1ccnc(N[C@H]2CC[C@H](n3cnnc3)CC2)n1,-55.01
7,CC(O)(CCc1ccccc1)CNC(=O)c1cccs1 (stereo not given),-19.61
8,O=C(CSc1nnc2n1N=CN(c1ccccc1)C2)c1ccccc1,-130.4
9,CO[C@H]1CCN(c2nnc(C)s2)C[C@@H]1Cc1ccccc1.O=C(O)C(F)(F)F,-43.17
10,Cc1noc(C)c1CN1C[C@H]2CNC[C@H]2C1,5.878
11,COc1ncc(CN(CCN(C)C)Cc2ccc(C)s2)cn1,-3.016
12,CCc1ccc(CN2CCC3(CC2)CN(c2cnn(C)c2)C(=O)CO3)o1.O=C(O)C(F)(F)F.O=C(O)C(F)(F)F,-59.96
13,CN(C)c1cc(CNCc2ccc(N3CCOCC3)cc2)ccn1,-42.2
14,Cc1cc(NC(=O)C2CN(Cc3ccccc3)CCO2)ccn1 (stereo not given),-48
15,O=C(C1CCOC1)N1CCN(Cc2ccncc2)c2ncccc2C1 (stereo not given),-72.96
16,CCOCc1nc2c(c(N3CCN4CCCC4C3)n1)CCNCC2 (stereo not given),-33.92
17,Cc1cc(CN2CCN(C(=O)C(C(C)C)n3cncn3)CC2)on1 (stereo not given),-30.78
18,Cc1csc2ncnc(N3CCCC(Cn4cc(C(C)(C)O)nn4)C3)c12 (stereo not given),-82.82
19,Cc1nc2c(c(NCC(c3ccccc3C)N(C)C)n1)CCNC2 (stereo not given),-11.95
20,O=C(NC1CC2(CCN(CCO)CC2)Oc2ccccc21)c1csnn1 (stereo not given),-18.14
21,COc1cccc(CN(C)Cc2nc(C(C)C)no2)c1,-65.15
22,CCOCc1cncc2c1CCN(C(=O)c1cscn1)C2.O=C(O)C(F)(F)F,-50.24
23,COc1c(CNCC(c2cccc(F)c2)N(C)C)c(C(C)C)nn1C (stereo not given),19.73
24,Cn1ccnc1SCCNC1CCN(c2ncccn2)CC1,-15.99

row,SMILES,Percent Effect [%]
1,Cc1cnc(-n2cnnc2)c(-c2cccc3c2CCNC3)c1,-33.7
2,CC(=O)Nc1ccc(SCCCC(=O)NCC2CCCO2)nn1 (stereo not given),-99.67
3,Fc1ccc(CN2CCC3(CCN(Cc4nccs4)CC3)C2)cc1.O=C(O)C(F)(F)F.O=C(O)C(F)(F)F,56.57
4,CN1CCN(c2ccccc2NC(=O)c2ccco2)CC1,31.7
5,CCNc1ccnc(CN2CCCC2C(=O)Nc2nccs2)c1 (stereo not given),94.9
6,OC1(CNc2ccc(F)cc2)CCNCC1,9.673
7,Cn1ccnc1CN1CCCN(C(=O)c2ccc(Cl)o2)CC1,-26.42
8,Cc1[nH]ncc1C(=O)N1CCCC1c1noc(C2CC2)n1 (stereo not given),-58.86
9,COc1cc(F)ccc1C(C(=O)O)N(C)CCN1CCOCC1 (stereo not given),79.89
10,Cc1nc(C)n(CC2CCCCN2c2ncnc3ccsc23)n1 (stereo not given),-49.26
11,CC(C)C(=O)NCC(=O)N(C)C1CCCN(C2Cc3ccccc3C2)C1 (stereo not given),-100.1
12,N#CCCSc1nnc(Cc2ccccc2F)o1,0.1656
13,COc1ccc(F)cc1CN1CCCC1Cn1nc(C)nc1C (stereo not given),-22.72
14,Cc1cc(C)n(C2CN(CC(=O)NC3CCS(=O)(=O)C3)C2)n1 (stereo not given),-92.21
15,C[C@@H]1CN(S(=O)(=O)c2ccc(F)cc2Cl)C[C@]1(C)O,-40.08
16,O=C(NC1CC1)C1CNCCN1C(=O)CCOc1ccccc1 (stereo not given),-111.6
17,Cc1ccc(S(=O)(=O)CCC(=O)N(C)Cc2cnn(C)c2)cc1,-22.92
18,COc1ccc2c(=O)ccn(CC(=O)O)c2c1,-41.24
19,Fc1cccc(N2CCCC3(C2)CN(c2ncccn2)CCO3)c1.O=C(O)C(F)(F)F.O=C(O)C(F)(F)F (stereo not given),69.94
20,Cn1cnc2nc3n(c2c1=O)CCC3,-114.6
21,Cc1ncc(CN(C)CCO)c2cc(C(=O)c3ccc(Br)cc3)oc12.Cl,47.82
22,NS(=O)(=O)c1ccc(NCc2ccccc2F)cc1C(F)(F)F,-7.015
23,CO[C@@H]1CCN(Cc2nccs2)C[C@@H]1Cc1cccc(C)c1.O=C(O)C(F)(F)F,-13.39
